Source: PubChem BioAssay
Sampled rows, rich in hits. Any-hit rate of the full collection: about 3.1%.
Vif-A3G inh: qHTS for Inhibitors of Vif-A3G Interactions: qHTS; DNA dC->dU-editing enzyme APOBEC-3G (Homo sapiens), Q9HC16; HeLa A3G-eYFP + Vif (tagged APOBEC3G with the HIV-1 protein that degrades it), YFP fluorescence, overnight; actives 0.076% (n = 410,000); Potency, µM (doses to about 46.1 µM), inactives show at the top dose activity, negative = active, hits mostly inhibitors; also: potency is read from the fitted curve at half-maximal effect; % is scaled to controls: 0 for no effect and ±100 for the full control effect; nearly all actives have a fitted effect of over 60% in size
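HeLa cells stably expressing Vif and C-terminally eYFP-tagged A3G, seeded overnight at 37 deg C, then exposed to compound by pintool overnight at 37 deg C. Rise in yellow fluorescence (Ex 488/Em 500-530, Acumen) marks blocked Vif-driven A3G degradation.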
PLK1 PBD block: qHTS for Inhibitors of PLK1-PDB (polo-like kinase 1 - polo-box domain): Primary Screen | Plk1 PBD binding of FITC phosphopeptide, fluorescence polarization | actives 2.8% (n = 360,000) | AID 720504, 2013 | Serine/threonine-protein kinase PLK1 (Homo sapiens), P53350 | Potency, µM, for the others: max response, negative = inhibition, actives largely listed as inhibitors; also: potency is read from the fitted curve at half-maximal effect; series mostly up to about 57 µM; % is scaled to controls: 0 for no effect and ±100 for the full control effect; nearly all actives have a fitted effect of over 65% in size
VDR inhibitor: Inhibitors of the vitamin D receptor (VDR): qHTS; actives 0.93% (n = 400,000); Potency, µM, inactives show max response, negative = inhibition, actives largely listed as inhibitors; Vitamin D3 receptor (Homo sapiens), P11473; VDR-SRC2-3 peptide fluorescence polarization, 2 h; also: potency is read from the fitted curve at half-maximal effect; % is scaled to controls: 0 for no effect and ±100 for the full control effect
Target sequence (P11473 whole entry, looked up): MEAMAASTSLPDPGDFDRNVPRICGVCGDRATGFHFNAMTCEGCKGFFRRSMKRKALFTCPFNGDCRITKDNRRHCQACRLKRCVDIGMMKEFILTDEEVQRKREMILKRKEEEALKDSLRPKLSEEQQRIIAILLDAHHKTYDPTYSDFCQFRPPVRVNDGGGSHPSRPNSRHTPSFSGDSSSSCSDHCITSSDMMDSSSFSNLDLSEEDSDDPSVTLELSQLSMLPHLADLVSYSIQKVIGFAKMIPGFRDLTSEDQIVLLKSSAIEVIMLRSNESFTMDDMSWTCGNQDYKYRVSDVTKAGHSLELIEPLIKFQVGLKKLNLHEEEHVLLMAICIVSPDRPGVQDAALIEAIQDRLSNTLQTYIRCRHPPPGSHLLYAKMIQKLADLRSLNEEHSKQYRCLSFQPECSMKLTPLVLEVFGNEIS
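After 23 nl compound addition and a short centrifugation, plates sat for 2 hours at ambient temperature; polarization of fluorescence then indicated loss of VDR binding to peptide SRC2-3.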
Vif-A3F inh: qHTS for Inhibitors of Vif-A3F Interactions: qHTS | actives 0.2% (n = 390,000) | HeLa A3F-eYFP + Vif (tagged APOBEC3F with the HIV-1 protein that degrades it), YFP fluorescence increase | Potency, µM (doses to about 46.1 µM), for inactives: top-dose activity, negative = active; also: potency is read from the fitted curve at half-maximal effect; % of control where 0% means no effect; nearly all actives have a fitted effect of over 65% in size
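HeLa cells stably expressing A3F-eYFP plus Vif, plated and incubated overnight at 37 deg C, then exposed to compounds overnight at 37 deg C. Blocked degradation read as raised yellow fluorescence (Ex 488/Em 500-530).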
TSHR antagonist: Antagonists of the Thyroid Stimulating Hormone Receptor: HTS campaign; TSHR-expressing cells, TSH-stimulated cAMP HTRF, 2 h; stronger effect = lower value; activity change, negative = inhibition, % at 11.5 µM; actives 0.2% (n = 330,000);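 active = activity change below a set negative limit, meaning inhibition stronger than a set level, cut at about -70% in these data; inconclusive = activity change between two set negative limits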; also: % is scaled to controls: 0 for no effect and ±100 for the full control effect
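Cell-based HTRF cAMP assay; TSHR cells + compound, TSH EC80 (4nM final), 2 h, 37 deg C. Lysis with anti-cAMP cryptate and cAMP-d2, 30 min RT, read 665/620 nm.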
Numbers without * were called inactive; ? = inconclusive; nt = no result shown. Unless noted, calls follow the shape of the dose curve; as a rule, active = well fitted curve in the direction sought with a large enough effect; inconclusive = small, poorly fitted or top-dose-only effect, or another doubt; inactive = no such curve, though single readings can be large; an effect the other way counts as inactive or inconclusive.

SMILES	Vif-A3G inh	PLK1 PBD block	VDR inhibitor	Vif-A3F inh	TSHR antagonist
CCOC(=O)C1=C(O)c2ccccc2C(=O)/C1=C\c1ccc(C)cc1	?	0.67µM*	?	25.1µM*	-12.7
Cc1cc(Cl)ccc1OCC(=O)OCC(=O)NCCNC(=O)COC(=O)COc1ccc(Cl)cc1C	2.7%	-2.5%	13.1%	11.3%	nt
Cc1cc(/C=C2/NC(=O)NC2=O)c(C)n1-c1ccc(N2CCOCC2)cc1	3.2%	-20.3%	-14.6%	-14.2%	-7.9
COCCn1c(SCc2cc(=O)n3ccsc3n2)nnc1-c1ccncc1	3.1%	23.8µM*	6.2%	5.2%	3.0
C/C(N)=C(/C#N)C(=O)COC(=O)c1ccccc1Oc1ccccc1	0.1%	26.7µM*	?	5.8%	2.7
COc1ccc(N=N/C(=C\O)C(=O)c2ccco2)cc1	1.2%	26.7µM*	-5.8%	-1.2%	1.0
CCOc1ccc(-c2nn[nH]n2)cc1	0.2%	26.7µM*	?	-0.8%	-4.9
COc1ccccc1NS(=O)(=O)c1cc(NC(=O)c2sccc2C)ccc1N1CCOCC1	-4.3%	-15.3%	-11.7%	6.4%	-1.0
CC(=O)Nc1ccc(NC(=O)C2CCC(N3C(=O)C4C5C=CC(C6CC56)C4C3=O)CC2)cc1 (stereo not drawn)	-1.6%	4.9%	20µM*	11.7%	26.6
CCCCN1CC(=O)N2[C@H]3c4cc(OC)ccc4OC[C@@H]3[C@H](C(=O)OCC)[C@]2(C)C1=O	0.6%	3.7%	-21.5%	-3.0%	-14.1
Cc1ccc(C(=O)N(Cc2ccc3c(c2)OCO3)Cc2nc3ccccc3c(=O)[nH]2)cc1	-0.6%	-7.5%	11.8%	-4.1%	-0.6
COc1ccc(CCn2nnnc2C2(c3ccc(C)cc3)CC2)cc1	nt	nt	-26.3%	nt	12.1
CC(C)NC(=O)c1onc(CSc2ccc(F)c(F)c2)c1C(=O)O	-16.4%	23.8µM*	-19.3%	1.9%	16.5
CN(C(=O)CSc1nnc(-c2ccccc2)n1C)C1CCS(=O)(=O)C1 (stereo not drawn)	2.3%	26.7µM*	-6.4%	0.1%	0.9
CCOC(=O)c1ccccc1NC(=O)CN(c1ccccc1OC)S(=O)(=O)c1ccc(C)cc1	-2.4%	nt	8.8%	0.7%	nt
C[C@@H]1[C@H](c2ccccc2)OCCS(=O)(=O)N1Cc1cccc(C(F)(F)F)c1	-1.5%	nt	nt	nt	nt
CN(C)c1ccc(NC(=O)c2ccc(N3CCOCC3)nc2)cc1	1.0%	-15.4%	79.4µM*	-11.3%	-23.0
Cc1ccc(Sc2ncnc3onc(C)c23)cc1	-22.2%	18.9µM*	-19.3%	-5.3%	-2.2
CNc1nc(-c2cccc(NS(C)(=O)=O)c2)nc2ccccc12	nt	nt	44.7µM*	nt	nt
O=C(COc1cccc(Cl)c1)NNC(=S)Nc1ccccc1	-1.5%	23.8µM*	?	0.4%	-11.1
COc1ccc(CNC(=O)c2oc3c(c2C)-c2nn(Cc4ccccc4Cl)cc2CC3)cc1	-6.0%	nt	4.4%	-0.3%	nt
C1=C(CCNc2nnnn2-c2ccccc2)CCCC1	0.5%	21.2µM*	?	nt	-15.7
COc1ccc(-c2oc3ccccc3c(=O)c2OCC(=O)O)cc1	-1.5%	11.9µM*	-21.5%	0.4%	-10.0
N#C/C(=N\Nc1ccc(S(=O)(=O)N2CCc3ccccc32)cc1)C(N)=S	-9.6%	26.7µM*	?	3.4%	?
COc1ccc(OC)c(-n2c(=O)c3ccccc3c3ccccc3c2=O)c1	-21.0%	?	-2.4%	-14.9%	15.8
SMILES	Vif-A3G inh	PLK1 PBD block	VDR inhibitor	Vif-A3F inh	TSHR antagonist
CC(=O)Nc1cccc(Nc2cc(C)nn2C)c1	2.2%	-10.3%	nt	nt	nt
Cc1cccc(C(=O)Nc2cccc(NC(=O)c3ccccc3)c2)c1	-1.4%	-1.0%	4.4%	9.6%	-1.0
COc1ccc(CCNC(=O)c2ccc3c(c2)N(Cc2ccc(F)cc2)CCS3)cc1OC	0.9%	29.9µM*	?	1.7%	-4.4
CCc1nc2ccc(C(=O)NC3CCC(C)CC3)cc2nc1CC (stereo not drawn)	-6.8%	29.9µM*	-25.1%	-6.7%	-15.2
CCc1ccc(NC(=O)CN(CC(=O)Nc2ccc(CC)cc2)CC(C)O)cc1 (stereo not drawn)	-4.1%	26.7µM*	-26.0%	3.0%	26.3
Cc1ccc(NC(=O)CC(C)S(=O)(=O)c2ccc3c(c2)NC(=O)CO3)c(C)c1 (stereo not drawn)	1.0%	nt	13.4%	1.3%	nt
CCCCC(=O)N1CCc2cc(OC)c(OC)cc2C1COc1ccc(OC)cc1 (stereo not drawn)	-2.4%	nt	-3.3%	0.6%	nt
S=C1NC2=C(CCC/C2=C\c2ccccc2)C(c2ccccc2)N1 (stereo not drawn)	-5.3%	?	89.1µM*	-3.9%	-0.3
CNC(=O)Nc1cc(C)nn1C	4.5%	18.9µM*	?	-20.4%	24.6
CC(OC(=O)c1ccc2ccccc2c1)C(=O)N(C)Cc1ccccc1 (stereo not drawn)	-21.4%	-13.6%	-5.0%	-6.0%	-35.2
Cc1cc(/C=N/NC(N)=S)c(C)n1-c1ccc(Br)cc1	?	-5.7%	?	?	11.5
C[C@H](NC(=O)Cc1cc(F)cc(F)c1)C(=O)N[C@@H](C(=O)OC(C)(C)C)c1ccccc1	nt	nt	-0.9%	nt	nt
CC[n+]1ccc(/C=C/c2c[nH]c3ccccc23)cc1	5.01µM*	42.1%	-2.2%	7.08µM*	-24.5
CCc1ccc(NC(=S)N(Cc2ccc(Cl)cc2)Cc2ccc(C(=O)O)cc2)cc1	-1.0%	23.8µM*	-24.0%	9.3%	25.3
O=Cc1ccccc1OCCOc1ccc([N+](=O)[O-])cc1	0.8%	26.7µM*	?	-4.1%	-0.9
CCNc1ncc2ncc(=O)n(CCOC)c2n1	nt	nt	0.9%	nt	nt
COc1ccc(/C=C/c2ccccn2)cc1	3.3%	nt	nt	nt	nt
O=C(NNc1ccccc1C(F)(F)F)c1sccc1Cl	nt	nt	-5.7%	nt	nt
S=c1nn[nH]c2ccccc12	4.8%	26.7µM*	-14.2%	-13.3%	nt
O=S(=O)([O-])CCC[n+]1c(/C=C\Nc2ccccc2)oc2ccc(-c3ccccc3)cc21	nt	nt	nt	nt	-10.7
C[C@H](CCC(=O)NCC(=O)O)C1CC[C@H]2C3CC[C@@H]4C[C@H](O)CC[C@]4(C)C3C[C@H](O)[C@]12C (stereo partly drawn)	nt	nt	-18.0%	nt	nt
Cc1ccc(C)c(N2CCN(c3nc4ccccc4n4nnnc34)CC2)c1	nt	nt	12.0%	nt	nt
O=c1c2cccc(Cl)c2nc2n1Cc1ccccc1-2	0.1%	2.67µM*	79.4µM*	7.9%	-5.2
CCOc1ccc(-c2nn(CC(=O)NC3CCCC3)c3c2cnc2ccc(F)cc23)cc1	-0.1%	nt	4.8%	-8.4%	nt
